# System: Wnt5a (protein binding on small-molecule microarray)
# Test: small molecules binding Wnt5a protein – biophysical, small-molecule microarray, 635/667 nm fluorescence, primary screen (AID 1142);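 also: fluorescence read at 667 nm with signal to noise per printed feature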
# Settings: 635 nm fluorescence, higher = more signal
row,Compound,composite z-score
1,COc1cc(CO)cc(I)c1O[C@H]1C=C(C(=O)NCCO)C[C@@H](N(CC2CCCCC2)C(=O)c2cc3ccccc3oc2=O)[C@@H]1O,0.159
2,C=C(CCCC)/C(=C/C[C@@H](OC(=O)c1ccncc1)c1cccc(OCCO)c1)c1cc(C(=O)OC)ccc1OC,0.153
3,C=CCC(OC(C)=O)[C@@H]1[C@@H](N(Cc2ccc(-c3ccccc3)cc2)C(=O)c2ccc(-c3ccccc3)cc2)c2cc(OCCCO)ccc2N1C(=O)Cc1ccc(OC)cc1 (stereo partly specified),0.0459
4,CC(=O)NCCCC[C@@H]1NC(=O)[C@H]2C[C@@H](C(=O)NCCCCCCN(C)C)[C@@H](c3ccc(O)cc3)N2C1=O,0.124
5,Cc1ccc(S[C@]2(C(=O)NC(C)C)CC(=O)N(C3Cc4ccccc4C3)[C@@H]2c2ccc(CO)cc2)cc1,-0.157
6,Cc1ccc(N2C(=O)c3ccccc3[C@](C)(C(=O)NCC(C)C)[C@@H]2c2ccc(CO)cc2)nc1,-0.116
7,[N-]=[N+]=NCc1ccccc1C[C@]1(C(=O)N2CCCCC2)N=C(c2ccc(OCCCO)cc2)O[C@H]1c1ccccc1CN=[N+]=[N-],0.129
8,C=C(CCCC)/C(=C/C[C@H](OC(=O)c1ccncc1)c1cccc(OCCO)c1)c1cc(C(=O)OC)ccc1OC,0.84
9,O=C(CS)NCCCCCCNC(=O)[C@@H]1C[C@@H]2C(=O)N[C@@H](Cc3ccccc3)C(=O)N2[C@@H]1c1ccc(O)cc1,0.588
10,C=C(CCCC)C(=O)CC[C@@H](OC(=O)c1cccnc1)c1cccc(OCCO)c1,0.38
11,COc1ccc([C@H]2C[C@H]3C(Br)=C[C@]2(OC)C(=O)[C@]32CO2)cc1,-0.225
12,C=C(C(=O)CC[C@H](OC(=O)c1ccccc1-c1ccccc1C(=O)O)c1ccc(CO)o1)C(C)C,0.416
13,C#CCCCON=C1C[C@@H](O)[C@@H](O)[C@@H]2[C@@H]3C(=O)N(Cc4ccc5c(c4)OCO5)C(=O)[C@@H]3CC[C@H]12,0.322
14,COC(=O)c1ccc(C#CC(NP(=O)(c2ccccc2)c2ccccc2)c2ccccc2)cc1 (stereo unspecified),-0.0176
15,CCOC(=O)C1=CC[C@@H](c2ccc(-c3ccc(OCc4ccccc4)cc3)c(OC)c2)N(S(=O)(=O)c2ccc(C)cc2)[C@H]1c1ccccc1,0.0858
16,CC(c1ccccc1)C(O)C1C=CC2C(=O)N(C)C(=O)C2N1N(c1ccccc1)c1ccccc1 (stereo unspecified),0.156
17,C=C[C@H](OC)[C@@H](OC(=O)Nc1ccc(SC)cc1)c1ccc(O)c(F)c1,0.418
18,C=C(CCCC)C(=O)CC[C@@H](OC(C)=O)c1ccccc1OCCO,-0.283

row,Compound,composite z-score
1,CC(=O)NCCCC[C@@H]1NC(=O)[C@H]2C[C@@H](C(=O)NCCCCCCN(C)C)[C@@H](c3cccc(OCCO)c3)N2C1=O,0.906
2,CCCC=C(CCC)[C@@H](NS(=O)(=O)c1cccc(C(F)(F)F)c1)c1ccc(C(=O)OC)cc1,1.16
3,O=C(NCc1ccccc1)[C@@]1(Cc2ccccc2)COC(c2ccc(OCCCO)cc2)=N1,0.369
4,[N-]=[N+]=NCc1ccccc1[C@H]1OC(c2ccc(OCCCO)cc2)=N[C@@]1(Cc1ccccc1N=[N+]=[N-])C(=O)NCc1ccccc1,0.928
5,NC(=O)NCC#Cc1ccc2c(c1)[C@]1(C(=O)N2)[C@H](C(=O)N2CCCCCCC2)[C@H]2C(=O)O[C@H](c3ccccc3)[C@H](c3ccccc3)N2[C@@H]1c1ccccc1OCCO,1.58
6,C#CCNC(/C=C/c1ccccc1)CO (stereo unspecified),-0.0285
7,O=C1C2C=CC(C(O)C(c3ccccc3)c3ccccc3)N(Nc3ccc([N+](=O)[O-])cc3)C2C(=O)N1c1ccccc1 (stereo unspecified),0.528
8,C=C(CCCC)/C(=C/C[C@@H](OC(=O)c1ccncc1)c1ccc(CO)o1)c1cnc2ccccc2c1,0.209
9,CCc1cccc(NC(=O)O[C@H]2[C@H](OC(=O)Nc3ccccc3)[C@@H](OC(=O)Nc3ccccc3)[C@@H](OC)O[C@@H]2CO)c1,0.73
10,C=CC[C@]1(C(=O)N2CCCCC2)N=C(c2ccc(OCCCO)cc2)O[C@H]1c1ccccc1N=[N+]=[N-],0.824
11,C#C[C@H](O[Si](C#Cc1ccccc1)(C(C)C)C(C)C)c1ccccc1,-0.0449
12,CCOC(=O)C1=CC[C@@H](c2ccccc2)N(S(=O)(=O)c2ccc(C)cc2)[C@H]1C,0.532
13,O=C(N1CCCCC1)[C@@]1(CCS(=O)(=O)c2ccccc2)N=C(c2ccc(OCCCO)cc2)O[C@H]1c1ccccc1,1.31
14,CC(C)(C)OC(=O)CC[C@]1(C(=O)N2CCCCC2)N=C(c2ccc(OCCCO)cc2)O[C@H]1c1ccccc1,0.836
15,N#Cc1ccc(NN2C(C(O)CCc3ccccc3)C=CC3C(=O)N(c4ccccc4)C(=O)C32)cc1 (stereo unspecified),0.135
16,Cc1ccc(S[C@]2(C(=O)NC3CC3)CC(=O)N(Cc3cc(C(F)(F)F)cc(C(F)(F)F)c3)[C@@H]2c2ccc(CO)cc2)cc1,0.134
17,C#CCCCON=C1C[C@@H](O)[C@@H](O)[C@@H]2[C@@H]3C(=O)N(Cc4ccc5c(c4)OCO5)C(=O)[C@@H]3CC[C@@H]12,-0.323
18,Cc1ccc(S(=O)(=O)N2[C@@H](c3ccccc3)C(C(=O)O)=CC[C@H]2c2ccccc2)cc1,0.105

# From PubChem BioAssay
